{"source": "PubChem BioAssay (Tox21)", "note": "Records with an inconclusive call do not appear. Activity calls are given as the source filed them. Calls follow the shape of the dose curve; as a rule, active = well fitted activation curve with a large enough effect in the signal ratio in the repeat runs, with a control signal flat (not every such curve was filed as active); inconclusive = weak or mixed curves; inactive = flat fitted curve, though single readings scatter; the % refers to the signal ratio.", "data": [{"assay": "qHTS assay for small molecule activators of the heat shock response signaling pathway (AID 743210)", "conditions": "HeLa HSE-bla reporter, beta-lactamase ratio, 5 h; series mostly up to 62.6 µM", "text": "U.S. Tox21 Program National Center for Advancing Translational Sciences [NCATS] NIH Chemical Genomics Center [NCGC] U.S. Environmental Protection Agency [EPA] National Institutes of Environmental Health Sciences [NIEHS] National Toxicology Program [NTP] U.S. Food and Drug Administration [FDA] Tox21 Assay Overview: Various chemicals, environmental and physiological stress conditions may lead to the activation of heat shock response/ unfolded protein response (HSR/UPR). There are three heat shock transcription factors (HSFs) (HSF-1, -2, and -4) mediating transcriptional regulation of the human HSR. To identify the compounds that activate HSR signaling, HSE-bla HeLa cell line (Invitrogen, Carlsbad, CA, USA) containing a beta-lactamase reporter gene under the control of the heat shock response elements was used to screen the Tox21 10K compound library.\nTox21 Assay Protocol Summary: The CellSensor HSE-bla HeLa cells (Invitrogen, Carlsbad, CA, USA) were dispensed at 1500 cells/6uL/well into 1536-well black wall/clear bottom plates using a Multidrop combi (Thermo Fisher Scientific, Waltham, MA) dispenser. After the assay plates were incubated at 37 C and 5% CO2 overnight, 23 nL of compounds dissolved in DMSO, positive controls or DMSO only was transferred to the assay plate by a Pintool station (Kalypsys, San Diego, CA). The plates were incubated at 37 C for 5 h. After 1 uL of LiveBLAzerTM B/G FRET substrate was added using a Flying Reagent Dispenser (Beckman Coulter, Indianapolis, IN, USA), the plates were incubated at room temperature for 2.5 h, and fluorescence intensity was measured by an Envision plate reader (PerkinElmer, Shelton, CT).", "values": [{"smiles": "CC(=O)c1ccc2c(c1)Cc1ccccc1-2", "outcome": "inactive"}, {"smiles": "On1nnc2ccccc21", "outcome": "inactive"}, {"smiles": "CC(=C(CCOC(=O)C(C)C)SSC(CCOC(=O)C(C)C)=C(C)N(C=O)Cc1cnc(C)nc1N)N(C=O)Cc1cnc(C)nc1N", "outcome": "inactive"}, {"smiles": "Brc1ccc(-c2ccccc2)cc1", "outcome": "inactive"}, {"smiles": "O=C(NCCN1CCOCC1)c1ccc(Cl)cc1", "outcome": "inactive"}, {"smiles": "C=CCCCCCCCCCCCC", "outcome": "inactive"}, {"smiles": "COC(=O)CCc1ccc(OCC(O)CNC(C)C)cc1", "note": "(stereo not given)", "outcome": "inactive"}, {"smiles": "COC(=O)[C@@H]1[C@H]2C[C@H]3c4[nH]c5ccccc5c4CCN3C[C@@H]2CC[C@@H]1O", "outcome": "inactive"}, {"smiles": "Oc1ccccc1-c1nnco1", "outcome": "inactive"}, {"smiles": "CN(C)C(=O)CNC(=O)Cc1ccccc1", "outcome": "inactive"}, {"smiles": "Cc1ccccc1OCC(O)CO", "note": "(stereo not given)", "outcome": "inactive"}, {"smiles": "O=C1c2ccccc2C(=O)c2cc(S(=O)(=O)O)ccc21", "outcome": "inactive"}, {"smiles": "CC(C)(C)c1cc(CCC(=O)NN)cc(C(C)(C)C)c1O", "outcome": "inactive"}, {"smiles": "CC(=O)Nc1ccc(S(=O)(=O)Cl)cc1", "outcome": "inactive"}, {"smiles": "O=C(CCNNC(=O)c1ccncc1)NCc1ccccc1", "outcome": "inactive"}, {"smiles": "O=C(O)C(=O)Cc1ccccc1", "outcome": "inactive"}, {"smiles": "CC(C)C(=O)OCc1cccc(OC(=O)[C@@H]2N3C(=O)[C@@H](NC(=O)Cc4ccccc4)[C@H]3SC2(C)C)c1", "outcome": "inactive"}, {"smiles": "BrCCCCCBr", "outcome": "inactive"}, {"smiles": "CCCCCOC(=O)CCC", "outcome": "inactive"}, {"smiles": "CC(C)CCCCOC(=O)c1ccccc1C(=O)OCCCCC(C)C", "outcome": "inactive"}, {"smiles": "CCCCCCCCOS(=O)(=O)O", "outcome": "inactive"}, {"smiles": "NS(=O)(=O)c1cc2c(cc1Cl)CN(C1CCCCC1)C2=O", "outcome": "inactive"}, {"smiles": "O=C1CCCC(=O)O1", "outcome": "inactive"}, {"smiles": "CC(=O)NCc1c(I)c(NC(C)=O)c(I)c(C(=O)O)c1I", "outcome": "inactive"}, {"smiles": "O=C(O)Cc1ccc(Cl)cc1Cl", "outcome": "inactive"}, {"smiles": "CNS(=O)(=O)CCc1ccc2[nH]cc(C3CCN(C)CC3)c2c1", "outcome": "inactive"}, {"smiles": "CN(C)c1ccc(C=O)cc1", "outcome": "inactive"}, {"smiles": "COCCOCCOCCOCCO", "outcome": "inactive"}, {"smiles": "CCOC(=O)c1ncn2c1CN(C)C(=O)c1cc(F)ccc1-2", "outcome": "inactive"}, {"smiles": "CCOC(=O)[C@H](CCc1ccccc1)N[C@@H](C)C(=O)N1C(=O)N(C)C[C@H]1C(=O)O", "outcome": "inactive"}, {"smiles": "CC(C)(C)c1n[nH]c(=S)n(N)c1=O", "outcome": "inactive"}, {"smiles": "Cc1cc(Cl)c(C)cc1Cl", "outcome": "inactive"}, {"smiles": "C=Cc1ccccn1", "outcome": "inactive"}, {"smiles": "CCC(CC)CO", "outcome": "inactive"}, {"smiles": "CCOc1cc(NC(C)=O)ccc1C(=O)OC", "outcome": "inactive"}, {"smiles": "CCCCCCCC/C=C\\CCCCCCCC(=O)OCCCC", "outcome": "inactive"}, {"smiles": "CC(S)C(=O)NCC(=O)O", "note": "(stereo not given)", "outcome": "inactive"}, {"smiles": "ClCCCl", "outcome": "inactive"}, {"smiles": "NS(=O)(=O)c1ccc(NC(=O)CCC(=O)O)cc1", "outcome": "inactive"}, {"smiles": "CCOC(=O)CC(=O)c1ccccc1", "outcome": "inactive"}]}]}
